Source: PubChem
Most compounds without a hit are left out; they make up all but 2.4% or so of the library.
ELG1 repair inh – ELG1-dependent DNA repair inhibition. HEK293T ELG1-luciferase reporter, luminescence, 16 h; DNA damage induced by 5-fluorouridine. Potency, µM (series often up to 46.1 µM), inactives show at the top dose activity change, negative = inhibition, hits mostly inhibitors. 2.3% of 330,000 active. AID 504467; further: on the % scale 0 is the no-effect control and ±100 the full control effect; nearly all actives have a fitted effect of over 55% in size
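Luminescence from the luciferase reporter, measured 30 min after ONE-Glo reagent at room temperature, was the read-out. Beforehand, 2,000 cells per well were exposed for 16 hr at 37 °C to 5-fluorouridine together with compound or vehicle.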
Rango complex inh – inhibitors of Rango-importin beta complex formation. AID 540263. Q14974. Rango CFP/YFP FRET sensor + importin beta, 45 min. 0.031% of 340,000 active. Potency, µM (top dose mostly 92.2 µM), for the others: at the highest dose inhibition of complex formation; calls by dose curve;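 further: 0% = DMSO wells and 100% = buffer wells lacking importin beta; nearly all actives have a fitted effect of over 15% in size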
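FRET biosensor Rango (snurportin 1 IBB between N-terminal EYFP and C-terminal Cerulean), 50 nM in PBS/1 mM DTT/0.02% Tween-20/0.1% BSA, preincubated 5 min RT with compound; 0.125 microM importin beta added, 45 min RT, CFP/YFP FRET ratio read.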
Tb PFK inh-1 – blocks T. brucei phosphofructokinase; O15648; T. brucei PFK, ADP-Glo luminescence; Potency, µM (doses to about 57.5 µM), inactives show at the highest dose activity, negative = inhibition, hits mostly inhibitors; 0.17% of 330,000 active; AID 485367;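 further: 0% = uninhibited 1x PFK enzyme wells and -100% = no-enzyme wells; nearly all actives have a fitted effect of over 60% in size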
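Activity is normalized to no-enzyme wells (full inhibition) and 1.25 nM enzyme wells (no inhibition). Reaction: 0.5 mM F6P, 0.1 mM ATP, 45 min RT, ADP-Glo luminescence; concentration-response curves fitted and classed by quality.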
Rango release inh – inhibition of RanGTP-driven Rango-importin beta dissociation; O95149+P62826; Biochemical FRET Rango-importin beta, RanGTP-induced dissociation; Potency, µM (top dose mostly 46.1 µM), for the others: top-dose activity change, negative = inhibition; 0.071% of 340,000 active; calls by dose curve; further: % of control where 0% means no effect; nearly all actives have a fitted effect of over 45% in size
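Rango/importin beta premix (0.1/0.25 uM final), PBS + 1 mM DTT + 0.02% Tween-20 + 0.1% BSA; cpd 5 min RT; FRET pre-read; + RanGTP-RCC1 (0.6 uM Ran, 2 mM GTP, 0.2 uM RCC1); 45 min RT; FRET post-read, ex 430, em 486/530 nm.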
PKM2 activator – PKM2 (human) enzyme activation; P14618; purified PKM2, Kinase-Glo ATP luminescence, activation; response scale: 0% is enzyme alone, no compound; Potency, µM (doses to about 57.5 µM), for the others: at the highest dose activation, actives largely listed as activators; 0.34% of 260,000 active; further: on the % scale 0 is the no-effect control and ±100 the full control effect; nearly all actives have a fitted effect of over 55% in size
Target sequence (P14618 whole entry, looked up): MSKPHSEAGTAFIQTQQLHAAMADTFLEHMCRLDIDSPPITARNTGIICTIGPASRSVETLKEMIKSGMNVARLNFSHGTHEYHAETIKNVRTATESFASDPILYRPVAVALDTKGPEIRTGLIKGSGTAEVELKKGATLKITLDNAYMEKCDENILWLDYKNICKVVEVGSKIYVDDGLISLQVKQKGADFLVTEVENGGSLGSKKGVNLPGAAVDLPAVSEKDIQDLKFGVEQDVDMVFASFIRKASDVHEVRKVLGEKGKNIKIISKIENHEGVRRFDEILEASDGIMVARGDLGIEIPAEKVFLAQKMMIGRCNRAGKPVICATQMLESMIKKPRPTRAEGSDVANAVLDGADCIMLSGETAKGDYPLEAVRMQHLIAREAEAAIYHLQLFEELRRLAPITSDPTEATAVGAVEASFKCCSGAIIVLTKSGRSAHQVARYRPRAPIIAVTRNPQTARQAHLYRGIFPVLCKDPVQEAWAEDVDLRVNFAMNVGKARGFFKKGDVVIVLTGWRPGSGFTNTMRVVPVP
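Purified hPK-M2 (>95%) run at intermediate activity with 0.1 mM ADP and 0.5 mM PEP in 50 mM imidazole pH 7.2, KCl, MgCl2; 1 h room temperature. ATP formed read by Kinase-Glo luminescence; normalized to uninhibited and no-enzyme controls.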
Tb PGK inh – blocks T. brucei phosphoglycerate kinase | Potency, µM (series often up to 57.5 µM), inactives show at the highest dose activity change, negative = inhibition, hits mostly inhibitors | PGK/GAPDH coupled, Kinase-Glo luminescence, 60 min | P07378 | 0.043% of 380,000 active; further: on the % scale 0 is the no-effect control and ±100 the full control effect; nearly all actives have a fitted effect of over 60% in size
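Recombinant glycosomal PGK reaction used 1,3-bisphosphoglycerate generated in-well by GAPDH (100nM final) in 100mM TEA pH 7.6, 5mM MgCl2, 0.01% Tween-20. After 60 minutes at room temperature, ATP was read by Kinase-Glo Plus luminescence end-point.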
TbPFK ATP – Tb phosphofructokinase inhibition, orthogonal luminescence | shares compounds with Tb PFK inh-1 | Tb PFK enzyme, ATP depletion, Kinase-Glo Plus luminescence | Potency, µM (series often up to 57.5 µM), inactives show at the top dose inhibition | 47% of 1,100 active; calls by dose curve; further: nearly all actives have a fitted effect of over 60% in size
Tb PFK inh-2 – validation of T. brucei phosphofructokinase inhibitors; Potency, µM (highest dose often 57.5 µM), for inactives: at the highest dose activity change, negative = inhibition, usual class: inhibitors; shares compounds with Tb PFK inh-1; 41% of 1,100 active; purified T. brucei PFK, ADP-Glo luminescence, 45 min;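 further: plate controls were full PFK enzyme control for no effect and no enzyme control for full effect; nearly all actives have a fitted effect of over 60% in size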
* = called active by the depositor; i = inactive; ? = inconclusive; nt = no result shown. Unless noted, the call rests on the fitted dose curve; in most records, active means well fitted curve in the direction sought with a large enough effect; inconclusive means small, poorly fitted or top-dose-only effect, or another doubt; inactive means no such curve, though single readings can be large; an effect the other way counts as inactive or inconclusive. Potency means the concentration at half of the fitted maximal effect.

SMILES	ELG1 repair inh	Rango complex inh	Tb PFK inh-1	Rango release inh	PKM2 activator	Tb PGK inh	TbPFK ATP	Tb PFK inh-2
C=CCN1CC[C@]23c4c5ccc(O)c4OC2C(=O)CC[C@@]3(O)C1C5 (stereo partly drawn)	-0.6%	-3.7%	0.7%	0.6%	3.1%	-8.9%	nt	nt
CCN(CC)C(=O)c1ccc(NC(=O)c2ccc(-c3nn(C)c(=O)c4ccccc34)cc2)cc1	-10.8%	0.4%	-2.3%	-18.0%	-2.1%	-2.9%	nt	nt
CC1(C)OC(=O)C(=Cc2ccc(-c3ccc(S(N)(=O)=O)cc3)o2)C(=O)O1	?	-0.6%	?	-11.7%	?	-9.0%	7.2%	?
O=C(O)C1CCCCC1C(=O)Nc1cccc(Br)c1 (stereo not drawn)	10.0%	4.1%	16.9µM*	1.5%	nt	?	12µM*	26.9µM*
CCCc1cc2c(n1Cc1cccc(Cl)c1)C(C)C1CN(C(=O)c3ccccc3)C(C)(C(=O)OC)C21 (stereo not drawn)	nt	nt	nt	nt	7.6%	nt	nt	nt
Cc1cc(NS(=O)(=O)c2ccc(NC(=O)Cc3ccc([N+](=O)[O-])cc3)cc2)no1	14.2%	2.0%	2.39µM*	-2.8%	0.8%	4.3%	0.849µM*	1.51µM*
CCN(CC)C(=O)c1ccc(NC(=O)CSc2nnnn2-c2cc(OC)ccc2OC)cc1	-29.4%	-0.7%	-1.6%	1.4%	-12.5%	nt	nt	nt
Cc1noc(NS(=O)(=O)c2ccc(NC(=O)COc3ccc(C#N)cc3)cc2)c1C	?	0.9%	13.5µM*	12.9%	nt	10.8%	6.75µM*	21.3µM*
COc1ccc(CNc2nc(Cl)c(C#N)s2)cc1	?	4.2%	12µM*	23.8%	nt	-4.0%	7.57µM*	13.5µM*
O=C(Nc1ccc(-c2nc3ccccc3c(=O)o2)cc1)c1ccco1	?	8.1%	0.0%	-0.4%	-1.5%	3.6%	nt	nt
O=C(COc1ccc(Cl)cc1)Nc1ccc(Cl)cc1C(=O)c1ccccc1	nt	nt	nt	nt	nt	-0.7%	nt	nt
O=P1(Nc2cccnc2)COc2ccccc2OC1	-17.9%	-3.7%	-3.5%	1.0%	-4.9%	-7.6%	nt	nt
COc1ccc(NC(=O)CNc2cccc(C#N)c2)cc1Cl	11.1%	1.6%	?	16.4%	-0.1%	0.4%	?	?
COc1ccc(C)cc1NC(=O)c1ccc2c(SCC(=O)O)c3c(nc2c1)CCCC3	12.7%	3.2%	?	1.4%	-0.5%	-7.0%	-29.5%	?
NS(=O)(=O)c1ccc(-c2ccc(C=C3C(=O)NC(=O)NC3=O)o2)cc1	18.7%	0.8%	-20.0%	-20.6%	1.7%	-1.2%	nt	nt
C#CCNc1ccc([N+](=O)[O-])cc1	29.7%	-0.4%	23.9µM*	-8.6%	18.8%	1.0%	21.3µM*	26.9µM*
Clc1ccc(Cn2ccnc2)cn1	-16.5%	2.9%	-0.3%	4.3%	3.2%	-3.3%	nt	nt
CCN(CC)c1ccc(/C=C2\C(=O)NC(=O)N(Cc3ccco3)C2=O)cc1	?	?	0.3%	-20.5%	9.6%	-2.0%	nt	nt
COC(=O)c1c(NC(=O)C2CC=CCC2C(=O)O)sc2c1CCCCC2 (stereo not drawn)	?	-0.6%	0.3%	1.6%	1.0%	-19.2%	nt	nt
N#Cc1sc(NCc2ccccc2)nc1Cl	?	-0.8%	19µM*	-1.5%	-7.6%	i	10.7µM*	26.9µM*
Cc1cc(SCC(=O)NC(=O)NCc2ccco2)nc2c(C)cccc12	?	0.6%	?	-6.6%	29.9%	i	?	?
COc1ccc(C(=O)CCNc2ccc(F)cc2)cc1	?	-1.5%	-2.5%	-0.3%	-1.1%	-3.9%	nt	nt
N=c1ccn(Cc2cccc(Cl)c2)cc1	?	1.2%	7.57µM*	1.5%	2.8%	2.5%	?	19µM*
CC(C)NC(C)C(=O)c1ccc2ccccc2c1 (stereo not drawn)	0.0%	-0.4%	-4.6%	4.4%	-21.8%	-9.1%	nt	nt
CC(C)OC(=O)c1cc(C(=O)c2cc(Cl)ccc2O)coc1=N	2.3%	?	-8.4%	-18.5%	1.2%	-5.9%	nt	nt
SMILES	ELG1 repair inh	Rango complex inh	Tb PFK inh-1	Rango release inh	PKM2 activator	Tb PGK inh	TbPFK ATP	Tb PFK inh-2
Cc1ccc2c(c1)CC1(CN2C)C(=O)NC(=O)N(CCc2ccccc2)C1=O (stereo not drawn)	?	-0.7%	-3.0%	-3.9%	-1.6%	3.1%	nt	nt
C=CC[C@@H](CC(=O)N[C@@H](CO)Cc1ccccc1)C(=O)NCCOC(=O)[C@@H](CC=C)Cc1ccc(F)cc1	-0.1%	-3.8%	11.9%	14.2%	nt	-1.1%	nt	nt
COc1ccc(N=C(C)c2c(O)[nH]c(=O)[nH]c2=O)cc1	7.8%	-1.8%	1.0%	8.9%	-1.3%	i	nt	nt
CN1CCC(O)(c2ccc(Cl)cc2)C(C(=O)c2ccc(Cl)cc2)C1 (stereo not drawn)	2.0%	3.4%	0.7%	11.0%	-3.0%	-1.6%	nt	nt
O=C1CNC(c2ccccc2Cl)c2cc(Br)ccc2N1 (stereo not drawn)	-2.5%	-4.9%	-4.3%	1.1%	-3.1%	-4.1%	nt	nt
CC(NC(C)(C)C)C(=O)c1cccc(Cl)c1 (stereo not drawn)	22.6%	-3.6%	-10.4%	-3.8%	-20.1%	i	nt	nt
N#Cc1ccccc1NC(=O)c1cccn(Cc2ccccc2)c1=O	nt	nt	nt	nt	nt	-0.6%	nt	nt
CCN(CC)C(=O)Oc1cc2c(-c3cc4cccc(OC)c4o3)cc(=O)oc2cc1C	?	-1.1%	-4.9%	-0.9%	nt	-5.4%	nt	nt
CC(C)N(CCC(=O)c1ccc2ccccc2c1)Cc1ccccc1	-24.3%	-2.5%	?	8.2%	nt	4.8%	30.1µM*	?
O=C(NNc1ccccc1[N+](=O)[O-])Nc1ccc(Cl)c(Cl)c1	-28.2%	2.3%	12µM*	-8.3%	-0.7%	-9.5%	?	-15.6%
